Assay outcomes deposited in PubChem by National Center for Advancing Translational Sciences (NCATS).
TDP1 cell noCPT = qHTS for Inhibitors of human tyrosyl-DNA phosphodiesterase 1 (TDP1): qHTS in cells in absence of CPT; DT40 Tdp1-/- hTDP1 cells, no CPT, ATP luminescence, 48 h; Potency, µM (series often up to 46.2 µM), usual class: inhibitors; hit rate 15% among 420,000; AID 686978, 2013; note: nearly all actives have a fitted effect of over 55% in size
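Chicken DT40 Tdp1-/- cells stably complemented with human TDP1 were seeded at 400 cells/well with DMSO in place of 20 nM camptothecin. After compound pinning, cells grew at least 48 hr at 37 °C; viability read by CellTiter-Glo luminescence.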
RORgamma inh = qHTS for inhibitors of ROR gamma transcriptional activity; Drosophila S2 Gal4-RORgamma UAS-luciferase reporter, 20 h; Potency, µM (top dose mostly 53.6 µM), usual class: inhibitors; Nuclear receptor ROR-gamma (Mus musculus), P51450; hit rate 5.4% among 310,000; AID 2551, 2010; note: nearly all actives have a fitted effect of over 60% in size
Target sequence (P51450 whole entry, looked up, the tested form may be a part): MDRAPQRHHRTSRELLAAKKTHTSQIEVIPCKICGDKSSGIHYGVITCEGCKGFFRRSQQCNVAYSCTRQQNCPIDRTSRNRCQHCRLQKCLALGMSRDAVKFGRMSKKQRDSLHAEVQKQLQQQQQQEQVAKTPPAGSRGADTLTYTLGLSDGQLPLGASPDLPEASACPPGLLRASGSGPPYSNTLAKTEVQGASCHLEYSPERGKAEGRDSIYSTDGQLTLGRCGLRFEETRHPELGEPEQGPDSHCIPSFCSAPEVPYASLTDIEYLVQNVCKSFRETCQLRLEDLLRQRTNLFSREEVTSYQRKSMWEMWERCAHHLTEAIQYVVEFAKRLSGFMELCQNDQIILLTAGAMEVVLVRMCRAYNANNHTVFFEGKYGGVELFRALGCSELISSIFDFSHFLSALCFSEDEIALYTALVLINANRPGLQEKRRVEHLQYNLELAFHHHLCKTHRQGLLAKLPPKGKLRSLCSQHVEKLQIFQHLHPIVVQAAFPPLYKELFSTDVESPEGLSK
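A Gal4/UAS one-hybrid system in insect cells: metallothionein-promoter Gal4–ROR gamma fusion plus Photinus luciferase reporter. Copper sulfate 700 uM final, 20 hr ambient incubation, luminescent detection after 10 min with reagent.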
DT40 TDP1 CPT = qHTS for Inhibitors of human tyrosyl-DNA phosphodiesterase 1 (TDP1): qHTS in cells in presence of CPT. chicken DT40 Tdp1-/-;hTDP1 cells + 20 nM CPT, ATP luminescence, 48 h. Potency, µM (highest dose often 46.2 µM), usual class: inhibitors. hit rate 12% among 420,000; note: nearly all actives have a fitted effect of over 55% in size
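Chicken DT40 Tdp1-/- cells stably complemented with human TDP1 were seeded at 400 cells/well in medium containing 20 nM camptothecin, exposed to pin-transferred compounds, and grown at 37 °C for at least 48 hr. Viability was read as ATP luminescence.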
VP16 counter = VP16 counterscreen qHTS for inhibitors of ROR gamma transcriptional activity. Potency, µM (doses to about 53.6 µM), actives largely listed as inhibitors. Drosophila S2 Gal4-VP16 UAS-luciferase, luminescence, 20 h. AID 2546, 2010. hit rate 3.5% among 310,000;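 note: Gal4-VP16 expression switched on by copper sulfate through the metallothionein promoter; nearly all actives have a fitted effect of over 50% in size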
ALOX12 inh = Primary qHTS assay for inhibitors of human arachidonate 12S-lipoxygenase (ALOX12): Round 2 | Polyunsaturated fatty acid lipoxygenase ALOX12 (Homo sapiens), P18054 | purified 12hLO, xylenol orange hydroperoxide absorbance | Potency, µM (titrated, usually from 108 µM), most hits filed as inhibitors | hit rate 1.1% among 580,000 | AID 1671190, 2021
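Purified human 12hLO (150 nM final) in 25 mM Hepes, 0.01% Triton X-100, pH 7.0 was preincubated 15 min at room temperature with compound. Then 40 uM arachidonic acid was added, 30 min. Hydroperoxide was read by Fe-XO absorbance ratio 573/405 nm.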
ELG1 repair inh = qHTS screen for small molecules that inhibit ELG1-dependent DNA repair in human embryonic kidney (HEK293T) cells expressing luciferase-tagged ELG1; HEK293T ELG1-luciferase reporter, luminescence, 16 h; DNA damage induced by 5-fluorouridine; Potency, µM (highest dose often 46.1 µM), most hits filed as inhibitors; hit rate 2.3% among 330,000; AID 504467, 2011; note: nearly all actives have a fitted effect of over 55% in size
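Step one: seed 2,000 cells per well. Step two: pin-transfer compound or DMSO alongside 5-fluorouridine. Step three: incubate 16 hr, 37 °C, 5% CO2. Step four: add ONE-Glo, wait 30 min, read luminescence.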
Numbers stand for hits; i = inactive; ? = inconclusive; nt = not tested or not shown; ! = not active in a repeat; [ ] = dose if it differs, or a comment. Most compounds without a hit are left out; they make up all but 15% or so of the library. Calls come from the whole dose curve; as a rule, active = well fitted curve in the direction sought with a large enough effect; inconclusive = small, poorly fitted or top-dose-only effect, or another doubt; inactive = no such curve, though single readings can be large; an effect the other way counts as inactive or inconclusive.

SMILES | TDP1 cell noCPT | RORgamma inh | DT40 TDP1 CPT | VP16 counter | ALOX12 inh | ELG1 repair inh
c1cncc(-c2nc(NCCN3CCOCC3)c3ccccc3n2)c1 | ? | i | i | i | i | nt
CCN1CCN(c2sc(S(=O)(=O)CC)nc2S(=O)(=O)c2ccc(C)cc2)CC1 | i | nt | i | nt | i | nt
CC(C)C(=O)Nc1ccc2c(ccn2CCN2CCOCC2)c1 | nt | nt | nt | nt | i | nt
O=C(CCCc1c[nH]c2ccccc12)NCC(=O)N1CCCCCNC(=O)CC1c1ccccc1 (configuration not stated) | nt | nt | nt | nt | i | nt
FC(F)(F)c1cc(-c2cccs2)nc2c(-c3ccccc3)cnn12 | nt | nt | nt | nt | i | nt
Cc1ccc(S(=O)(=O)N2[C@@H](c3ccc(C(C)(C)C)cc3)C(C(=O)O)=CC[C@H]2c2ccc(C(C)C)cc2)cc1 | ? | nt | ? | nt | 40µM | 16µM
CCOC(=O)C(=O)Nc1nc(-c2ccc3c(c2)CCN3C(=O)C2CC2)c(C)s1 | i | i | i | ? | ? | ?
CCc1ccc2c(c1)c(=O)c(C(=O)c1ccccc1)cn2CC(=O)Nc1ccc(C)c(Cl)c1 | 11.6µM | nt | 20.6µM | nt | ? | nt
CCOC(=O)c1sc(=S)n(-c2cc(F)ccc2F)c1N | i | i | ? | i | ? | i
S=C(NCCSCc1ccccc1Cl)Nc1ccccc1 | ? | 2.8µM | ? | 4µM | 35µM | i
COCC(c1ccccn1)N(C)C(=O)c1cc(S(N)(=O)=O)ccc1F (configuration not stated) | nt | nt | nt | nt | i | nt
COc1ccc(CN2CC(Oc3ccc(F)cc3C)C2)cc1 | nt | nt | nt | nt | i | nt
Cc1ccc(CN2[C@@H](CC3CCCCC3)COCCS2(=O)=O)cc1 | 13µM | i | ? | i | i | i
CCN1C=C(Cc2ccccc2C)C2=C(C1)C(c1ccccc1C)C(C#N)=C(N)O2 (configuration not stated) | 21µM | ? | 16µM | i | ? | ?
COc1ccc(C2=NOC(Cn3nc(C(=O)NCc4ccc(C)cc4)cc3-c3ccccc3)C2)cc1 (configuration not stated) | 20.6µM | nt | ? | nt | i | ?
Clc1c(CSc2nc3ccccc3o2)nc2sccn12 | i | ? | ? | i | i | ?
CCCSc1ccc2nc(-c3ccccc3)cn2c1 | 16µM | 2.2µM | 18µM | 6.3µM | ? | ?
COc1ccc2c(c1)c(=O)c(C(=O)c1ccc(C)cc1)cn2CC(=O)Nc1ccc(F)cc1 | 16.4µM | i | ? | i | i | i
COc1ccc2c(c1)[nH]c1c(=O)n(/N=C/C3C(C)C=C(C)CC3C)c(=O)[nH]c12 (configuration not stated) | ? | i | ? | ? | ? | ?
O=C(COC(=O)c1cc2ccccc2[nH]1)Nc1ccc2ccccc2c1 | nt | nt | nt | nt | i | nt
NS(=O)(=O)c1ccc(Sc2nc3ccccc3s2)c([N+](=O)[O-])c1 | 10.3µM | i | 9.2µM | 10µM | i | i
COc1cccc(C2=CC(c3ccccc3F)n3ncc(C(=O)Nc4ccc(F)cc4)c3N2)c1 (configuration not stated) | 18µM | nt | ? | nt | i | nt
CCN1c2cc(C(=O)NCCC3=CCCCC3)ccc2C(=O)N2CCCCC21 (configuration not stated) | nt | nt | nt | nt | i | nt
CCc1nc2ccc(C(=O)Nc3cccc(OCC(=O)N(C)C)c3)cn2c1N(C)C(=O)c1cccc(OC)c1 | ? | nt | ? | nt | i | nt
O=C1C(Cl)=C(N2CCC(C(=O)O)CC2)C(=O)c2ccccc21 | 16µM | ? | 15µM | i | nt | i
SMILES | TDP1 cell noCPT | RORgamma inh | DT40 TDP1 CPT | VP16 counter | ALOX12 inh | ELG1 repair inh
NC(=O)c1ccc(COC(=O)c2cc3ccccc3[nH]2)cc1 | nt | nt | nt | nt | i | nt
CCOc1ccc(-c2noc(-c3nnn(-c4cc(C)ccc4C)c3N)n2)cc1 | nt | nt | nt | nt | i | nt
NS(=O)(=O)c1ccc(NC(=O)c2ccc(S(=O)(=O)N3CCc4ccccc43)cc2)cc1 | ? | i | ? | i | ? | i
COc1ccc(-c2nnc(-c3cc4ccccc4oc3=O)o2)cc1 | ? | ? | i | i | i | ?
O=C(Nc1cccc(OC(F)(F)F)c1)C1Cc2c(-c3ccco3)ccnc2O1 (configuration not stated) | 18.4µM | nt | ? | nt | i | nt
CCc1noc(C)c1C(=O)OCC(=O)N1CCc2ccccc21 | 2.31µM | nt | i | nt | i | ?
COc1cccc(/C=N/NC(=O)CNC(=O)c2cccs2)c1O | 9.2µM | 3.2µM | 5.8µM | 11µM | i | ?
CC(O)(c1cccnc1)c1nc(-c2ccc3c(c2)OCO3)cs1 (configuration not stated) | ? | nt | 16µM | nt | i | nt
CCO[C@H]1C[C@@H](O)C12CCN(c1ccnc(OC)c1C#N)CC2 | nt | nt | nt | nt | i | nt
COc1cc(C(=O)NC(=S)Nc2ccc3ccccc3c2)cc(OC)c1OC | 23µM | nt | 23µM | nt | 18µM | nt
O=C1Nc2ccc(-c3cccc(C(F)(F)F)c3)cc2C(=O)N2CCN(C(=O)c3ccco3)C[C@@H]12 | nt | nt | nt | nt | i | nt
C=CCNc1nc(N2CCCCC2)c(C#N)c2c1CN(Cc1ccccc1)CC2 | 23.1µM | ? | 23.1µM | i | i | 23.1µM
N=c1ccn(Cc2ccc(Cl)cc2Cl)cc1 | 5.17µM | i | 3.66µM | i | i | 8.2µM
CCOc1ccccc1NC(=O)c1ccc2ccccc2c1 | ? | i | i | ? | i | i
N#C/C(=C\c1cccs1)C(=O)Nc1nccs1 | 2.9µM | 7.1µM | ? | ? | i | ?
